# Only some compounds are listed: those with a hit (about 21% of all), similar ones and a draw of the others.
# Pf growth 48h – inhibits P. falciparum growth in the first generation, 48 h; P. falciparum luciferase growth in erythrocytes, 48 h; Potency, µM (doses to about 28.7 µM), for the others: at the highest dose activity change, negative = inhibition, usual class: inhibitors; 5.9% of 310,000 active; note: potency is the fitted concentration of half-maximal effect; % is set by controls: 0 for no effect and ±100 for the full control effect
#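 Read-out is firefly luciferase luminescence from an integrated reporter in P. falciparum, so falling signal marks reduced parasite growth. Infected erythrocytes were at 2% hematocrit and 0.1% parasitemia (final) in Albumax-supplemented RPMI 1640.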
# Shiga inhibitor – inhibitors of Shiga toxin in Vero cells; inhibition, % at 38.7 µM; Vero cells, Shiga toxin protein synthesis inhibition reporter; 9.2% of 290,000 active; in the data active = inhibition mostly above about 28%, no sharp cut-off; inactive = mostly below about 43%; note: 0% is about no effect
# CHX counter – counter-screen hit for Shiga toxin inhibitors, cycloheximide. AID 2314. 12% of 300,000 active. max response, %. cell reporter, cycloheximide protein synthesis inhibition counterscreen; in the data active = max response mostly above about 13%, no sharp cut-off; inactive = mostly below about 14%; note: read at 38.3 µM for the half of the compounds with a filed dose; 0% is about no effect
# Giardia FBPA inh – inhibitors of Giardia lamblia fructose-1,6-bisphosphate aldolase | A8B2U2 | purified Giardia FBPA | Potency, µM (series often up to 59.6 µM), for inactives: top-dose activity, negative = inhibition, hits mostly inhibitors | 0.71% of 290,000 active; note: potency is the fitted concentration of half-maximal effect; % is set by controls: 0 for no effect and ±100 for the full control effect; nearly all actives have a fitted effect of over 55% in size
# Target sequence (A8B2U2 whole entry, looked up): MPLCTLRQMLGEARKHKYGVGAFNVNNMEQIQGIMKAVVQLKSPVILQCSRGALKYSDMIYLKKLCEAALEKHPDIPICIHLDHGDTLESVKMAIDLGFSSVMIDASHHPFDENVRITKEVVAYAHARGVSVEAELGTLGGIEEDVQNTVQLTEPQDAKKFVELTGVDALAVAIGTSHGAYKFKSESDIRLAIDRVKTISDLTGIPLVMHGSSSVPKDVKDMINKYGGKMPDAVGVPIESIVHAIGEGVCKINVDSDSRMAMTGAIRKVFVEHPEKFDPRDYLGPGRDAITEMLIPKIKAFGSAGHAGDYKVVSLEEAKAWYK
#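 40 nM FBPA preincubated 10 min at RT with compound (up to 57.5 uM final), then substrate plus GAPDH/TPI/NAD/arsenate coupling and diaphorase/resazurin added. Fluorescence read after 20 min at RT, 525/598 nm.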
# NS1 inh – inhibitors of influenza NS1 protein function; 0.4% of 270,000 active; Potency, µM (titrated, usually from 46.1 µM), inactives show top-dose activity, positive = more growth; calls by dose curve; note: potency is the fitted concentration of half-maximal effect; actives are rising curves; nearly all actives have a fitted effect of over 50% in size
#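 OD600 was taken as the measure of yeast growth restored by compound in an NS1-expressing S. cerevisiae strain. Cells had been washed out of glucose medium and diluted 1:100 into galactose -URA medium, pH 6.0.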
# Pf growth 96h – P. falciparum growth inhibition at 96 hours; Potency, µM (series often up to 28.7 µM), for the others: at the highest dose activity change, negative = inhibition, usual class: inhibitors; 6.9% of 320,000 active; AID 504834; P. falciparum luciferase reporter growth, 96 h; note: potency is the fitted concentration of half-maximal effect; % is set by controls: 0 for no effect and ±100 for the full control effect
#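 96 h incubation, 37 C, 5% CO2, of luciferase-reporter P. falciparum-infected RBCs (2% hematocrit, 0.05% parasitemia final) with test compounds; endpoint luminescence.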
# Numbers without * were called inactive; ? = inconclusive; . = not tested or not shown; + = active, no number; [ ] = remark or other dose. Unless noted, calls come from the whole dose curve; as a rule, active = well fitted curve in the direction sought with a large enough effect; inconclusive = small, poorly fitted or top-dose-only effect, or another doubt; inactive = no such curve, though single readings can be large; an effect the other way counts as inactive or inconclusive.
SMILES,Pf growth 48h,Shiga inhibitor,CHX counter,Giardia FBPA inh,NS1 inh,Pf growth 96h
CC(C)CN1CCCC2(CCN(C(=O)c3cccn3C)CC2)C1,.,.,.,-4%,.,.
O=C(COc1ccccc1[N+](=O)[O-])Nc1ccc(Br)cc1,113%,114*,49*,1%,-3%,82%
CN(C(=O)COc1coc(CN2CCN(c3ccccc3)CC2)cc1=O)c1ccccc1,-13%,.,.,.,.,13µM*
Cc1cc(N2CCCCC2)nc2ccccc12,18%,19,11*,1%,5%,-27%
O=C(CCc1ccccc1)Nc1ccc2c(c1)OCCO2,9%,67*,48*,-1%,-11%,17%
O=C(NCCc1ccccc1)c1cccc(Br)c1,146%,79*,39*,-10%,-42%,12%
CCOc1ccccc1N(CC(=O)N/N=C/c1cc(Br)ccc1OC)S(C)(=O)=O,-23%,-4,-3,-28%,-8%,0%
COc1ccc(NC(=S)c2ccc3ccccc3n2)cc1,68%,60*,45*,-10%,-3%,54%
O=S1(=O)CCC(NC(=S)Nc2ccc(Cl)cc2)C1 (configuration not stated),3%,12,-2,-4%,-1%,0%
N#CCOc1ccc2oc(-c3ccco3)cc(=O)c2c1,22%,19,11,-1%,.,2%
COCCn1nnnc1CN1CCN(C(=O)c2ccco2)CC1,7%,-4,-3,-1%,-2%,-27%
COc1ccc(N2CCN(S(=O)(=O)c3ccc(-n4cnnn4)c(C)c3)CC2)cc1,8%,-10,-2,6%,2%,23%
O=C(NCc1ccc2c(c1)OCO2)C(=O)NC1CCCCC1,10%,-4,1,2%,1%,.
Cc1ccccc1Cn1c2ccccc2c2cnn(CC(=O)NCCCN3CCN(C)CC3)c(=O)c21,?,1,-10,.,14%,?
COc1cc(NC(=O)c2ccnc(N)c2)cc(C(=O)Nc2cccc(C(F)(F)F)c2)c1,2.1µM*,2,-1,4%,5%,1.9µM*
Cc1cc(=O)oc2cc(N3C(=O)CC(Cc4ccccc4)C3=O)ccc12 (configuration not stated),6%,-21,-3,-5%,-1%,-8%
COC(=O)c1c(C(=O)c2ccc(Br)cc2)n(C)c2ccccc12,13µM*,.,.,.,.,?
CCOc1ccc(NC2=C(OC)C(=O)c3ccccc3C2=O)cc1,1.2µM*,61*,20*,?,-10%,1.2µM*
Cc1ccc(-c2cn(-c3ccccc3)c(SCC(=O)NC3CCS(=O)(=O)C3)n2)cc1C (configuration not stated),97%,+,53*,-1%,-3%,108%
CCCn1nc(C(=O)N2CCN(S(=O)(=O)c3ccc(C)c(C)c3)CC2)c2ccccc2c1=O,12µM*,.,.,.,.,?
Cc1ccc2c(C(=O)CN3CCC(C(N)=O)CC3)c(C)[nH]c2c1,14%,-5,1,3%,0%,10%
C=CCn1c(COc2ccccc2)nnc1SCc1ccc(C#N)cc1,-10%,11,-3,5%,-51%,0.93µM*
c1ccc(-c2ccccc2OCCOCCN2CCOCC2)cc1,?,-15,-3,14µM*,15%,?
O=C(COc1ccccc1)N=C1SC2CS(=O)(=O)CC2N1c1ccc(F)cc1F (configuration not stated),19%,14,-4,12%,-9%,46%
COc1ccc(-n2c(SCc3ccc(C#N)cc3)nnc2-c2ccccn2)cc1,?,-11,1,-6%,-10%,?
SMILES,Pf growth 48h,Shiga inhibitor,CHX counter,Giardia FBPA inh,NS1 inh,Pf growth 96h
O=C(Nc1ccc(Oc2ccccc2)nc1)C1CCCCN1Cc1ccco1 (configuration not stated),-14%,-21,0,.,-5%,83%
Cc1c(C(=O)O)c(C(=O)O)c2n1CCS2,2%,-10,1,-12%,2%,0%
CCOC(=O)c1cnn(-c2cc(C)nc3c(-c4ccccc4)cnn23)c1N,8%,19,16,2%,-4%,49%
COc1ccc2c(c1)NC(=O)CC(c1ccccc1)=N2,.,66*,38*,0%,-11%,107%
CCOC(=O)C(C)n1cnc2c(nnn2-c2ccc(OC)cc2)c1=O (configuration not stated),14%,86*,32*,-3%,6%,-4%
Cc1cc(C(C)(C)CC(C)(C)C)ccc1OCCOCC[N+](C)(C)Cc1ccccc1,1.7µM*,.,.,4%,.,0.47µM*
N#Cc1cc(-c2ccccc2)nc(NN)n1,?,13,2,-7%,3%,10µM*
Cc1ccc(-c2nn3c(C)nnc3s2)cc1NC(=O)CSc1ccc(Cl)cc1,-13%,-2,-3,1%,2%,-21%
COc1ccc(CCNC(=O)CN2c3cccc4cccc(c34)S2(=O)=O)cc1,-21%,.,.,.,.,0%
CC(C)(C)S(=O)(=O)c1cnc(N2CCCCC2)nc1N,16%,25,19*,4%,3%,80%
O=C(O)Cn1nc(-c2ccccc2)c2ccccc21,.,.,.,.,-91%,.
Cc1ccc(NC(=O)C2C3CCCCC32)cc1[N+](=O)[O-] (configuration not stated),44%,58*,48*,-5%,-1%,?
CCOC(=O)c1ccc(N=c2scc(C)n2CC)cc1,197%,80*,40*,-1%,.,293%
Fc1ccc(-c2nc3c(-c4ccc(Cl)cc4)cnn3cc2CCN2CCOCC2)cc1,?,-6,1,7%,5%,?
Cc1ccc(S(=O)(=O)NCCCCCC(=O)Nc2cccc(C)c2)cc1,-10%,-3,-3,0%,-36%,12µM*
COc1cc2c(cc1OC)C1C(=O)c3c(O)cc4c(c3OC1CO2)C=CC(C)(C)O4 (configuration not stated),.,.,.,-30%,.,.
CCCC(=O)Nc1ccc(C(=O)NCCc2ccc(F)cc2)cc1,15%,19,24*,1%,7%,?
Cc1ccc(Cn2ccccc2=N)cc1,-6%[0.00184 µM],4,-3,-6%,0%,23%
Cc1cccc(CNC(=O)C(C)n2nc(C)c3c(C)n(-c4ccccc4)nc3c2=O)c1 (configuration not stated),?,-2,-5,.,8%,10µM*
Cc1cc(C)c(S(=O)(=O)/N=C2\C=C(NS(=O)(=O)c3ccccc3)C(=O)c3ccccc32)c(C)c1,-24%,-2,-1,?,13%,-24%
COc1cccc(N(C(=O)Cn2nnc(-c3ccc(C)o3)n2)C(C(=O)NC(C)(C)C)c2cccs2)c1 (configuration not stated),13µM*,-6,-2,-1%,-15%,-19%
Cc1ccc(CCNC(=O)C2CCCN(S(=O)(=O)N3CC(C)CC(C)C3)C2)cc1 (configuration not stated),-12%,-12,-2,13%,4%,54%
COc1cccc(-c2ncc3ccccc3c2COC(=O)CCC(=O)O)c1,1%,.,.,.,.,?
CCOc1ccc(Nc2c3ccccc3nc3ccccc23)cc1,2.9µM*,36*,17,-14%,-69%,2.1µM*
COc1ccc(OC)c(S(=O)(=O)Nc2ccc(OCC(=O)O)cc2)c1,.,-7,-10,-2%,?,?

# Screening data: PubChem, National Center for Advancing Translational Sciences (NCATS)
